Compounds without any hit were thinned out: in the full panel of roughly 83,000, 20% have a hit.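 Testing used 96-well plates and a 48-hour single-concentration exposure. Example: -40 means 40% of the starting cells died.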 The source made the active and inactive calls. The calls were made as follows: active = growth percent below 10; inactive = the rest.
Tests used:
Assay in all cases: NCI-60 one-dose screen, 48 h (100 = growth as untreated, 0 = no growth, -100 = all killed)
Conditions in all cases: 10 µM unless noted
SK-MEL-2 melanoma = tested on: SK-MEL-2 melanoma
EKVX NSCLC = tested on: EKVX NSCLC
SN12C renal = tested on: SN12C renal
UO-31 renal = tested on: UO-31 renal
TK-10 renal = tested on: TK-10 renal
ACHN renal = tested on: ACHN renal
CAKI-1 renal = tested on: CAKI-1 renal
A498 renal = tested on: A498 renal
CCRF-CEM leukemia = tested on: CCRF-CEM leukemia
MOLT-4 leukemia = tested on: MOLT-4 leukemia
SR leukemia = tested on: SR leukemia
RPMI-8226 leukemia = tested on: RPMI-8226 leukemia
OVCAR-8 ovarian = tested on: OVCAR-8 ovarian
OVCAR-5 ovarian = tested on: OVCAR-5 ovarian
OVCAR-4 ovarian = tested on: OVCAR-4 ovarian
SK-OV-3 ovarian = tested on: SK-OV-3 ovarian
IGROV1 ovarian = tested on: IGROV1 ovarian
OVCAR-3 ovarian = tested on: OVCAR-3 ovarian
HS 578T breast = tested on: HS 578T breast
NCI/ADR-RES ovarian = tested on: NCI/ADR-RES ovarian

Measured: growth

C=C1C(=O)O[C@H]2[C@H]1CC/C(COC(=O)c1cc3cc(Cl)ccc3[nH]1)=C\CC[C@@]1(C)O[C@@H]21
active: SK-MEL-2 melanoma -84.2% | EKVX NSCLC -83% | SN12C renal -61.2% | UO-31 renal -93.6% | TK-10 renal -99.3% | ACHN renal -89.2% | CAKI-1 renal -89.8% | A498 renal -11.9% | CCRF-CEM leukemia -24.8% | MOLT-4 leukemia -21% | SR leukemia -25.6% | RPMI-8226 leukemia -29.9% | OVCAR-8 ovarian -72.9% | OVCAR-5 ovarian -69.9% | OVCAR-4 ovarian -81.9% | IGROV1 ovarian -82.7% | OVCAR-3 ovarian -91.3% | HS 578T breast -22% | NCI/ADR-RES ovarian -35.3%
inactive: SK-OV-3 ovarian 27.6%

Cc1ccc(-c2csc(NC(=O)c3ccccc3CN3C(=O)c4ccccc4C3=O)n2)cc1
inactive: SK-MEL-2 melanoma 97.3% | EKVX NSCLC 93.6% | SN12C renal 94.5% | UO-31 renal 85.9% | TK-10 renal 94.4% | ACHN renal 108% | CAKI-1 renal 86.6% | A498 renal 99.8% | CCRF-CEM leukemia 102% | MOLT-4 leukemia 93.4% | SR leukemia 103% | RPMI-8226 leukemia 94.8% | OVCAR-8 ovarian 93.5% | OVCAR-5 ovarian 90.8% | OVCAR-4 ovarian 111% | SK-OV-3 ovarian 97.5% | IGROV1 ovarian 96.5% | OVCAR-3 ovarian 103% | HS 578T breast 98.8% | NCI/ADR-RES ovarian 82.3%

CCCCNC(=O)Oc1ccc(/C(=C(/C)Cc2ccc(OC)cc2)c2ccc(OCCN3CCCCCC3)cc2)cc1
inactive: SK-MEL-2 melanoma 102% | EKVX NSCLC 77.5% | SN12C renal 71% | UO-31 renal 57.6% | TK-10 renal 83.1% | ACHN renal 102% | CAKI-1 renal 83.5% | A498 renal 98.3% | CCRF-CEM leukemia 47.7% | MOLT-4 leukemia 45% | RPMI-8226 leukemia 33.6% | OVCAR-8 ovarian 89.9% | OVCAR-5 ovarian 96% | OVCAR-4 ovarian 84.4% | SK-OV-3 ovarian 85.8% | IGROV1 ovarian 92.3% | OVCAR-3 ovarian 63.9% | HS 578T breast 82.1% | NCI/ADR-RES ovarian 81.4%
active: SR leukemia -44.2%

CSc1nn2c(-c3ccc4ccccc4c3)ccnc2c1C#N
inactive: EKVX NSCLC 33.5% | SN12C renal 23.4% | UO-31 renal 16.7% | ACHN renal 16% | CAKI-1 renal 22.4% | A498 renal 21.9% | CCRF-CEM leukemia 41% | MOLT-4 leukemia 28.5% | SR leukemia 13.8% | RPMI-8226 leukemia 24.1% | OVCAR-8 ovarian 23% | OVCAR-5 ovarian 46.7% | SK-OV-3 ovarian 12.8% | IGROV1 ovarian 20.5% | HS 578T breast 33.6%
active: SK-MEL-2 melanoma -7.77% | TK-10 renal -2.29% | OVCAR-4 ovarian 1.79% | OVCAR-3 ovarian -26% | NCI/ADR-RES ovarian 2.07%

C=CCC(CCCC)(C(=O)OCC)C(=O)OCC
inactive: SK-MEL-2 melanoma 100% | EKVX NSCLC 114% | SN12C renal 110% | UO-31 renal 85.3% | TK-10 renal 104% | ACHN renal 102% | CAKI-1 renal 96.7% | A498 renal 111% | CCRF-CEM leukemia 93.2% | MOLT-4 leukemia 108% | SR leukemia 95.9% | RPMI-8226 leukemia 94.8% | OVCAR-8 ovarian 102% | OVCAR-5 ovarian 106% | OVCAR-4 ovarian 116% | SK-OV-3 ovarian 117% | IGROV1 ovarian 119% | OVCAR-3 ovarian 118% | HS 578T breast 127% | NCI/ADR-RES ovarian 108%

N=C(N)c1ccc(-c2ccc(-c3ccccc3)s2)cc1
inactive: SK-MEL-2 melanoma 105% | EKVX NSCLC 84.6% | SN12C renal 70.3% | UO-31 renal 83.5% | TK-10 renal 108% | ACHN renal 68.3% | CAKI-1 renal 14.5% | A498 renal 89.1% | CCRF-CEM leukemia 21% | OVCAR-8 ovarian 38.1% | OVCAR-5 ovarian 61.4% | OVCAR-4 ovarian 45.8% | SK-OV-3 ovarian 85.2% | IGROV1 ovarian 60.2% | OVCAR-3 ovarian 53.7% | HS 578T breast 87.8% | NCI/ADR-RES ovarian 89.2%
active: MOLT-4 leukemia -3.58% | SR leukemia 7.19% | RPMI-8226 leukemia -4.15%

CN(C)c1ccc(/C=C(\C#N)c2cc3ccccc3[nH]2)cc1
active: CCRF-CEM leukemia 9.57% | RPMI-8226 leukemia 6.48% | OVCAR-3 ovarian 8.37% | HS 578T breast 1.2%
inactive: SK-MEL-2 melanoma 27.3% | EKVX NSCLC 42.2% | SN12C renal 29% | UO-31 renal 37.8% | TK-10 renal 49.2% | ACHN renal 46.2% | CAKI-1 renal 31.5% | A498 renal 14.4% | MOLT-4 leukemia 38.4% | SR leukemia 20% | OVCAR-8 ovarian 26% | OVCAR-5 ovarian 44.9% | OVCAR-4 ovarian 55.7% | SK-OV-3 ovarian 26.5% | IGROV1 ovarian 50% | NCI/ADR-RES ovarian 10.8%

COc1cccc(Nc2ncnc3cc(NC(=O)CCl)ccc23)c1
active: SK-MEL-2 melanoma -45.3% | EKVX NSCLC -24.4% | SN12C renal -74.7% | UO-31 renal -93.9% | TK-10 renal -13.2% | ACHN renal -97.6% | CAKI-1 renal -97.2% | A498 renal -5.63% | CCRF-CEM leukemia -26.9% | MOLT-4 leukemia -31% | SR leukemia -23.3% | RPMI-8226 leukemia -44.8% | OVCAR-8 ovarian -36.6% | OVCAR-5 ovarian -82.2% | OVCAR-4 ovarian -59.5% | SK-OV-3 ovarian -15.9% | IGROV1 ovarian -64.7% | OVCAR-3 ovarian -82.9% | HS 578T breast -15.4% | NCI/ADR-RES ovarian -26.4%

CC1CCN(C(=S)SCC(=O)NC(=O)c2ccccc2)CC1
inactive: SK-MEL-2 melanoma 102% | EKVX NSCLC 102% | SN12C renal 109% | UO-31 renal 92% | TK-10 renal 99.8% | ACHN renal 112% | CAKI-1 renal 102% | A498 renal 99.6% | CCRF-CEM leukemia 106% | MOLT-4 leukemia 93.6% | SR leukemia 80.6% | RPMI-8226 leukemia 102% | OVCAR-8 ovarian 112% | OVCAR-5 ovarian 101% | OVCAR-4 ovarian 96.6% | SK-OV-3 ovarian 104% | IGROV1 ovarian 107% | OVCAR-3 ovarian 111% | HS 578T breast 102% | NCI/ADR-RES ovarian 105%

COC1=C(C)C(=O)N2[C@@H]1[C@H](c1ccccc1)OC21C=CC(=O)C=C1
inactive: SK-MEL-2 melanoma 11.1% | EKVX NSCLC 70.3% | TK-10 renal 20.8% | A498 renal 92.7% | OVCAR-8 ovarian 19.4% | OVCAR-4 ovarian 33.4% | SK-OV-3 ovarian 112% | HS 578T breast 32.6% | NCI/ADR-RES ovarian 20.1%
active: SN12C renal 0.448% | UO-31 renal -42.9% | ACHN renal -29.3% | CAKI-1 renal -59.6% | CCRF-CEM leukemia -19.7% | MOLT-4 leukemia -4.79% | SR leukemia 2.4% | RPMI-8226 leukemia -20.7% | OVCAR-5 ovarian -56.1% | IGROV1 ovarian -20.7% | OVCAR-3 ovarian -4.05%

CCCn1cnc2c(c1=N)C(c1ccc(F)cc1)c1sc3c(F)cccc3c1O2 (stereo not given)
inactive: SK-MEL-2 melanoma 45.8% | EKVX NSCLC 76.5% | SN12C renal 58.6% | UO-31 renal 53.9% | TK-10 renal 80.3% | ACHN renal 56.8% | CAKI-1 renal 30.6% | A498 renal 51.1% | CCRF-CEM leukemia 20.4% | MOLT-4 leukemia 43.8% | SR leukemia 28.8% | RPMI-8226 leukemia 39.7% | OVCAR-8 ovarian 59.1% | OVCAR-5 ovarian 81.4% | OVCAR-4 ovarian 76.7% | SK-OV-3 ovarian 71% | IGROV1 ovarian 46.2% | OVCAR-3 ovarian 10.5% | HS 578T breast 28.7% | NCI/ADR-RES ovarian 31.1%

CC[N+]1(CC)CC[N+]2(CCCC(C)CC2)CC1 (stereo not given)
inactive: SK-MEL-2 melanoma 110% | EKVX NSCLC 100% | SN12C renal 96.4% | UO-31 renal 94.7% | TK-10 renal 104% | ACHN renal 104% | CAKI-1 renal 101% | A498 renal 95.8% | CCRF-CEM leukemia 107% | MOLT-4 leukemia 105% | SR leukemia 106% | RPMI-8226 leukemia 99.9% | OVCAR-8 ovarian 105% | OVCAR-5 ovarian 94.8% | OVCAR-4 ovarian 111% | SK-OV-3 ovarian 104% | IGROV1 ovarian 95.6% | OVCAR-3 ovarian 111% | HS 578T breast 107% | NCI/ADR-RES ovarian 111%

O=C(/C=C/c1ccc(Oc2ccc(Br)cc2)cc1)c1ccc(Br)cc1
inactive: SK-MEL-2 melanoma 96.5% | EKVX NSCLC 103% | SN12C renal 97.2% | UO-31 renal 78.8% | TK-10 renal 95.2% | ACHN renal 102% | CAKI-1 renal 93.5% | A498 renal 73.6% | CCRF-CEM leukemia 91.9% | MOLT-4 leukemia 90.5% | SR leukemia 85.7% | RPMI-8226 leukemia 83.5% | OVCAR-8 ovarian 94.7% | OVCAR-5 ovarian 110% | OVCAR-4 ovarian 95% | SK-OV-3 ovarian 108% | IGROV1 ovarian 99% | OVCAR-3 ovarian 102% | HS 578T breast 102% | NCI/ADR-RES ovarian 98.1%

O=S(=O)(NCCNc1nccc(-c2c(-c3ccc(F)c(O)c3)nc3sccn23)n1)c1ccc(F)cc1
active: UO-31 renal 3.56% | SR leukemia 1.25%
inactive: SK-MEL-2 melanoma 12.3% | EKVX NSCLC 55.7% | SN12C renal 28.5% | TK-10 renal 83.5% | ACHN renal 19.7% | CAKI-1 renal 20.6% | A498 renal 70.9% | CCRF-CEM leukemia 12.7% | MOLT-4 leukemia 11.7% | RPMI-8226 leukemia 11.5% | OVCAR-8 ovarian 29% | OVCAR-5 ovarian 67.9% | OVCAR-4 ovarian 31.5% | SK-OV-3 ovarian 36.1% | IGROV1 ovarian 12.2% | OVCAR-3 ovarian 39.4% | HS 578T breast 26.9% | NCI/ADR-RES ovarian 92.6%

Cc1ccc(-c2nc(-c3cn(C)c4ncccc34)cs2)cc1
inactive: UO-31 renal 14.8% [100 µM] | MOLT-4 leukemia 17.3% [100 µM] | HS 578T breast 13.7% [100 µM]
active: SK-MEL-2 melanoma -14.6% [100 µM] | EKVX NSCLC -13.5% [100 µM] | SN12C renal -13.1% [100 µM] | TK-10 renal -60% [100 µM] | ACHN renal 6.72% [100 µM] | CAKI-1 renal -22.9% [100 µM] | A498 renal -3.41% [100 µM] | CCRF-CEM leukemia -4.89% [100 µM] | SR leukemia 3.67% [100 µM] | RPMI-8226 leukemia -7.33% [100 µM] | OVCAR-8 ovarian -3.32% [100 µM] | OVCAR-5 ovarian -5.34% [100 µM] | OVCAR-4 ovarian -21.5% [100 µM] | SK-OV-3 ovarian -33.7% [100 µM] | IGROV1 ovarian -0.0952% [100 µM] | OVCAR-3 ovarian -28.5% [100 µM] | NCI/ADR-RES ovarian -24.9% [100 µM]
